These results are taken from PubChem BioAssay AID720706 (Broad Institute, 2013).

In all, about 350,000 compounds went through this assay and about 5,500 (1.6%) were called active.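 How the source made its calls: active means significant combined selectivity score with lowered wild-type GFP, culture density cut under 30%, mutant RFP and density less affected; inactive means any of these conditions unmet.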 The full list was thinned out, with actives kept by preference.

This assay in a line: GFP drop in mixed WT/humanized-ribosome E. coli culture – GFP/RFP fluorescence, OD600, single point, bacterial rRNA inhibitor project, primary screen (AID 720706). To be noted: E. coli WT GFP vs humanized-ribosome RFP mutants, 24 h; GFP signal change (wild-type ribosome): stronger effect = lower value, DMSO median 0, no signal -100; OD600 change: measured here: OD600 growth, DMSO median 0, no signal -100; RFP signal change: measured here: RFP humanized mutant strains, DMSO median 0, no signal -100, concentration not given here.
On to `COc1ccc(Cl)cc1NC(=O)C(C)N1CCc2ccccc21` (stereo unspecified), for which the GFP signal change (wild-type ribosome) is -31% (active), the OD600 change is -24.4% and the RFP signal change was -3.11%.

Regarding `CCCN(CC1CC1)C(=S)NC(=O)c1ccccc1Br`, the GFP signal change (wild-type ribosome) was -22.1% (active), the OD600 change is -12% and the RFP signal change was -8.89%.

Regarding `Cc1ccc(C(=O)N/C(=C\c2ccc(F)cc2)C(=O)NCCN2CCOCC2)cc1`, the GFP signal change (wild-type ribosome) is 8.39% (inactive), the OD600 change was 9.73% and the RFP signal change amounted to -0.48%.

In the case of `C[C@@H]1COCc2cnnn2CC[C@H](Cc2ccccc2)C(=O)N1`, the GFP signal change (wild-type ribosome) was 1.97% (inactive), the OD600 change turned out to be 6.09% and the RFP signal change worked out at 0.175%.

On to `N#CC1=C(N)Oc2cc(N)ccc2C1c1ccccc1` (stereo unspecified), for which the GFP signal change (wild-type ribosome) is 5.33% (inactive), the OD600 change was found to be 13.2% and the RFP signal change is 8.27%.

For `CC(=O)N(C)C[C@@H]1Oc2ccc(NC(=O)NC(C)C)cc2C(=O)N(C)C[C@H]1C`, the GFP signal change (wild-type ribosome) is 1.73% (inactive), the OD600 change worked out at -0.17% and the RFP signal change is -0.644%.

With `O=C(O)c1ccc(NS(=O)(=O)c2cccc3nsnc23)cc1`, the GFP signal change (wild-type ribosome) is 12.3% (inactive), the OD600 change came to 9.27% and the RFP signal change was 0.548%.

For `C[C@H](CO)N1C[C@H](C)[C@H](CN(C)Cc2ccc3c(c2)OCO3)Oc2c(NS(=O)(=O)c3ccccc3)cccc2C1=O`, the GFP signal change (wild-type ribosome) is -1.49% (inactive), the OD600 change is 3.3% and the RFP signal change was -2.6%.

Take `COc1ccc2c3c(n(C)c2c1)[C@H](CO)N(Cc1ccccc1)CC31CCN(C)CC1`: the GFP signal change (wild-type ribosome) was 0.784% (inactive), the OD600 change was 7.81% and the RFP signal change is 2.48%.

On to `CCCC#Cc1cnc2c(c1)C(=O)N([C@H](C)CO)C[C@H](C)[C@H](CN(C)S(=O)(=O)c1cn(C)cn1)O2`, for which the GFP signal change (wild-type ribosome) was 7.7% (inactive), the OD600 change was 7.52% and the RFP signal change was -1.55%.

Take `CN(C)C(=O)[C@H]1[C@H](CO)[C@H]2Cn3c(ccc(-c4ccc(F)cc4)c3=O)[C@H]2N1C(=O)c1ccccn1`: the GFP signal change (wild-type ribosome) was 3.15% (inactive), the OD600 change was 9.51% and the RFP signal change is 0.335%.

With `CCOC(=O)c1ccn(S(=O)(=O)c2ccc(C)cc2)c1-c1ccccc1`, the GFP signal change (wild-type ribosome) was -4.05% (inactive), the OD600 change is -26.5% and the RFP signal change is -5.7%.

Consider `O=C(/C=C/c1ccc2c(c1)OCCO2)c1ccc(O)cc1`, for which the GFP signal change (wild-type ribosome) was -19.8% (active), the OD600 change was -11.6% and the RFP signal change turned out to be 6.75%.

In the case of `O=S1(=O)c2ccc(Br)cc2-n2nncc2CN1Cc1cccc(Cl)c1`, the GFP signal change (wild-type ribosome) is -5.88% (inactive), the OD600 change is -16.9% and the RFP signal change was determined as -5.12%.

Turning to `Cc1[nH]c2ccccc2c1SCC(=O)Nc1nccs1`, the GFP signal change (wild-type ribosome) is -21.9% (active), the OD600 change was -16.9% and the RFP signal change is -2.17%.

As for `Cc1cc(C(=O)O)ccc1[N+](=O)[O-]`, the GFP signal change (wild-type ribosome) was -5.96% (inactive), the OD600 change was -5.09% and the RFP signal change worked out at -0.268%.

As to `COc1ccc2c3c([nH]c2c1)[C@@H](CO)N(C(=O)CN1CCOCC1)CC31CCN(C)CC1`, the GFP signal change (wild-type ribosome) was 1.95% (inactive), the OD600 change was 7.83% and the RFP signal change was 0.695%.

Regarding `CN(C)C(=S)Nc1ccc(Br)cc1Cl`, the GFP signal change (wild-type ribosome) is -21.3% (active), the OD600 change is -3.38% and the RFP signal change was -5.33%.

Regarding `COc1ccc(C(=O)COC(=O)c2c(C)noc2C)cc1Cl`, the GFP signal change (wild-type ribosome) is 0.365% (inactive), the OD600 change was determined as -1.69% and the RFP signal change turned out to be 4.01%.

On to `O=C(NNc1cc(Cl)cc(Cl)c1)c1c(F)cccc1Cl`, for which the GFP signal change (wild-type ribosome) is -4.44% (inactive), the OD600 change was determined as -4.42% and the RFP signal change amounted to -0.438%.

For `CCC(=O)N1CC(=O)N2[C@@H](CO)[C@H](c3ccc(C#CC4CCCC4)cc3)[C@@H]2C1`, the GFP signal change (wild-type ribosome) was 1.66% (inactive), the OD600 change was -3.78% and the RFP signal change amounted to -1.59%.

Regarding `C[C@@H]1CCCCO[C@@H](CN(C)S(=O)(=O)c2cccs2)[C@H](C)CN([C@H](C)CO)C(=O)c2cc(NC(=O)CCCN(C)C)ccc2O1`, the GFP signal change (wild-type ribosome) was 0.863% (inactive), the OD600 change came out at 4.81% and the RFP signal change turned out to be -0.962%.

With `COc1ccc(CNS(=O)(=O)c2ccc(-c3cnc(C4CC4)o3)cc2)cc1`, the GFP signal change (wild-type ribosome) was -6.21% (inactive), the OD600 change is -8.89% and the RFP signal change came out at -0.493%.

Turning to `COc1ccc(C(=O)CC(=O)c2ccc(C)cc2)c(O)c1`, the GFP signal change (wild-type ribosome) was -49% (inactive), the OD600 change was -75.2% and the RFP signal change was -24.9%.

Regarding `C[C@@H]1CN([C@@H](C)CO)C(=O)c2cc(NC(=O)Nc3ccc(C(F)(F)F)cc3)ccc2O[C@@H]1CN(C)Cc1ccncc1`, the GFP signal change (wild-type ribosome) is 8.75% (inactive), the OD600 change was -38.7% and the RFP signal change was 31.2%.

For the molecule `COc1ccc(-n2c(SCC(=O)NCc3ccco3)nnc2-c2c[nH]c3ccccc23)cc1`, the GFP signal change (wild-type ribosome) was -0.435% (inactive), the OD600 change was -16.1% and the RFP signal change was 3.4%.

Take `COc1ccc2oc(C(=O)NCc3ccco3)c(C)c2c1`: the GFP signal change (wild-type ribosome) is -31.1% (active), the OD600 change was -11.6% and the RFP signal change worked out at 2.2%.

`Cn1c(SCC(=O)c2cccs2)nnc1-c1ccco1`: the GFP signal change (wild-type ribosome) was 1.2% (inactive), the OD600 change was 2.27% and the RFP signal change is 0.555%.

For `CCn1c(O)c(N=NC(=O)c2cccc(S(=O)(=O)N3CCCCC3)c2)c2ccccc21`, the GFP signal change (wild-type ribosome) is -23.6% (active), the OD600 change was -16.1% and the RFP signal change was -4.79%.

For `CCNC(=O)Nc1ccc2c(c1)C(=O)N(C)[C@@H]1CC[C@@H](CC(=O)NCCOC)O[C@@H]1CO2`, the GFP signal change (wild-type ribosome) is 4.01% (inactive), the OD600 change is 1.31% and the RFP signal change came to -0.262%.

For the molecule `O=C(C[C@H]1CC[C@@H]2[C@H](COC[C@@H](O)CN2Cc2cccc(-c3ccncc3)c2)O1)N1CCOCC1`, the GFP signal change (wild-type ribosome) was -1.04% (inactive), the OD600 change was 0.357% and the RFP signal change was -4.81%.

Take `COc1cccc(C(NC(C)=O)c2nc(-c3ccccc3OC)cs2)c1` (stereo unspecified): the GFP signal change (wild-type ribosome) was -17.2% (active), the OD600 change is -5.72% and the RFP signal change is 3.69%.
